From PubChem BioAssay (EPA / NIEHS)
The source made the active and inactive calls. How the source made its calls: active means hit-call score of the fitted dose curve at least 0.9, where 1 is the maximum; inactive means score below 0.9.

Legend:
Conditions in all cases: mRNA level, 48 h; actives raise or lower the signal
BCL2L11 (gene 10018) = assay: LTEA_HepaRG_BCL2L11: Life Technologies and Expression Analysis (LTEA) Assay for Bcl-2 (BCL2L11) gene using HepaRG (AID 2283473)
Method in brief: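 HepaRG, 48 h exposure, 8-pt half-log series from 100 uM in 0.5% DMSO, duplicates; qRT-PCR (Fluidigm TaqMan) for BCL2L11, housekeeping-normalized; bidirectional curve fit relative to DMSO baseline.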

[1] = read-out: Apolipoprotein A-V (APOA5) gene, APOA5 (gene 116519); assay: LTEA_HepaRG_APOA5: Life Technologies and Expression Analysis (LTEA) Assay for Apolipoprotein A-V (APOA5) gene using HepaRG (AID 2283474)
Method in brief: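 HepaRG, 48 h chemical exposure in serum-free induction medium, 8-pt half-log series (top 100 uM), 0.5% DMSO vehicle, duplicates. Readout: APOA5 mRNA by qRT-PCR, housekeeping-normalized; bidirectional fit vs DMSO baseline.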

[2] = read-out: Apoptosis regulator Bcl-2 (Homo sapiens) (UniProt P10415); assay: LTEA_HepaRG_BCL2: Life Technologies and Expression Analysis (LTEA) Assay for Bcl-2 gene using HepaRG (AID 2283475)
Method in brief: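 Differentiated human HepaRG cells in serum-free induction medium exposed 48 h, in duplicate, to 8-point half-log series from 100 uM in 0.5% DMSO. BCL2 mRNA by qRT-PCR (TaqMan/Fluidigm), normalized to ACTB, GAPDH, POLR2A; bidirectional fit against DMSO.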

[3] = read-out: Bcl-2 (BID) gene, BID (gene 637); assay: LTEA_HepaRG_BID: Life Technologies and Expression Analysis (LTEA) Assay for Bcl-2 (BID) gene using HepaRG (AID 2283476)
Method in brief: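 Gene expression by qRT-PCR in HepaRG cells after 48 h exposure, duplicate wells, eight half-log concentrations topping at 100 uM in 0.5% DMSO. Normalized to ACTB, GAPDH, POLR2A; bidirectional fitting relative to DMSO.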

Caspase-3 (Homo sapiens) = Caspase-3 (Homo sapiens) (UniProt P42574); assay: LTEA_HepaRG_CASP3: Life Technologies and Expression Analysis (LTEA) Assay for cysteine-aspartic acid protease (CASP3) using HepaRG (AID 2283477)
Sequence of Caspase-3 (Homo sapiens) (P42574 whole entry, looked up): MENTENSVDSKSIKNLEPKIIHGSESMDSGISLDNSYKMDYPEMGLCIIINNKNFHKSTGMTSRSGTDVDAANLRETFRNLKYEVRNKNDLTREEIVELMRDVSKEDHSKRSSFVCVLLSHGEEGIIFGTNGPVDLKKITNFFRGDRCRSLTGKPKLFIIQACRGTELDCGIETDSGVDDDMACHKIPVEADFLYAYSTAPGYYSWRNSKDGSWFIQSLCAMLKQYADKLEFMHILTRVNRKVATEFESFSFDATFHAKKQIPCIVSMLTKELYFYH
Method in brief: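 HepaRG, 48 h exposure, 8 conc. (top 100 uM, half-log steps, duplicate), 0.5% DMSO vehicle; qRT-PCR of CASP3 transcript, housekeeping-normalised (ACTB/GAPDH/POLR2A); bidirectional curve fit vs DMSO baseline.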

[4] = read-out: Cytochrome P450 (CYP24A1), CYP24A1 (gene 1591); assay: LTEA_HepaRG_CYP24A1: Life Technologies and Expression Analysis (LTEA) Assay for Cytochrome P450 (CYP24A1) using HepaRG (AID 2283478)
Method in brief: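 qRT-PCR read-out: CYP24A1 transcript levels normalized to three housekeeping genes, bidirectional curve fits against 0.5% DMSO baseline. Human HepaRG cells treated 48 h with chemicals at eight concentrations from 100 uM in half-log steps.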

[5] = read-out: Cytochrome P450 (CYP1A2), CYP1A2 (gene 1544); assay: LTEA_HepaRG_CYP1A2: Life Technologies and Expression Analysis (LTEA) Assay for Cytochrome P450 (CYP1A2) using HepaRG (AID 2283479)
Method in brief: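 HepaRG, 48 h exposure, top 100 uM, half-log 8-pt, 0.5% DMSO vehicle, duplicates. Readout: TaqMan qRT-PCR of CYP1A2 mRNA, housekeeping-normalized (ACTB/GAPDH/POLR2A). Gain/loss fit relative to DMSO baseline.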

[6] = read-out: cysteine-aspartic acid protease (CASP8), CASP8 (gene 841); assay: LTEA_HepaRG_CASP8: Life Technologies and Expression Analysis (LTEA) Assay for cysteine-aspartic acid protease (CASP8) using HepaRG (AID 2283480)
Method in brief: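 HepaRG, 48 h exposure, duplicate wells; 8 conc, half-log from 100 uM, 0.5% DMSO. Serum-free induction medium. CASP8 mRNA by TaqMan qRT-PCR, norm. ACTB/GAPDH/POLR2A; gain/loss fitted vs DMSO.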

[7] = read-out: Cytochrome P450 (CYP2B6), CYP2B6 (gene 1555); assay: LTEA_HepaRG_CYP2B6: Life Technologies and Expression Analysis (LTEA) Assay for Cytochrome P450 (CYP2B6) using HepaRG (AID 2283481)
Method in brief: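 Read-out is CYP2B6 mRNA by TaqMan qRT-PCR, normalized to three housekeeping genes and fitted bidirectionally against 0.5% DMSO baseline. Human HepaRG cells received test chemicals for 48 h, top concentration 100 uM, half-log dilutions.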

[8] = read-out: Cytochrome P450 2C19 (Homo sapiens) (UniProt P33261); assay: LTEA_HepaRG_CYP2C19: Life Technologies and Expression Analysis (LTEA) Assay for CYP2C19 using HepaRG (AID 2283482)
Method in brief: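 HepaRG, 48 h chemical exposure, 8-pt half-log series from 100 uM in 0.5% DMSO, duplicates. Readout: CYP2C19 mRNA by TaqMan qRT-PCR, housekeeping-normalized. Bidirectional fit vs DMSO baseline; phenobarbital 1mM as induction control.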

CYP2C8 (gene 1558) = assay: LTEA_HepaRG_CYP2C8: Life Technologies and Expression Analysis (LTEA) Assay for CYP2C8 using HepaRG (AID 2283483)
Method in brief: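 CYP2C8 mRNA induction or loss, by qRT-PCR normalized to ACTB/GAPDH/POLR2A, is read in HepaRG cells after 48 h treatment. Concentrations run from 100 uM down in half-log dilutions, with 0.5% DMSO as vehicle and baseline.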

CYP2C9 (gene 1559) = assay: LTEA_HepaRG_CYP2C9: Life Technologies and Expression Analysis (LTEA) Assay for CYP2C9 using HepaRG (AID 2283484)
Method in brief: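 Cells plated 48 h, switched to serum-free induction medium, then treated in duplicate for 48 h at eight concentrations (max 100 uM, 0.5% DMSO). RNA then analysed by qRT-PCR for CYP2C9; curves fitted in both directions relative to DMSO.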

CYP2E1 (gene 1571) = assay: LTEA_HepaRG_CYP2E1: Life Technologies and Expression Analysis (LTEA) Assay for CYP2E1 using HepaRG (AID 2283485)
Method in brief: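 HepaRG cells, plated 48 h, then exposed 48 h in serum-free induction medium to eight half-log concentrations from 100 uM in 0.5% DMSO, duplicate. CYP2E1 mRNA by qRT-PCR, normalized to ACTB/GAPDH/POLR2A; bidirectional fit versus DMSO.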

CYP4A11 (gene 1579) = assay: LTEA_HepaRG_CYP4A11: Life Technologies and Expression Analysis (LTEA) Assay for CYP4A11 using HepaRG (AID 2283486)
Method in brief: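 CYP4A11 transcript levels were quantified by TaqMan qRT-PCR after HepaRG human liver cells were treated for 48 hours with test chemicals (top 100 uM, half-log dilutions, 0.5% DMSO). Gain or loss of signal was fitted relative to DMSO.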

[9] = read-out: Cytochrome P450 3A4 (Homo sapiens) (UniProt P08684); assay: LTEA_HepaRG_CYP3A4: Life Technologies and Expression Analysis (LTEA) Assay for CYP3A4 using HepaRG (AID 2283487)
Method in brief: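 HepaRG, 48 h exposure, 8-pt CRC from 100 uM (half-log), 0.5% DMSO, duplicates; serum-free induction medium. Readout: CYP3A4 mRNA, qRT-PCR, ACTB/GAPDH/POLR2A normalization. Bidirectional fit vs DMSO.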

[10] = read-out: DNA damage-inducible transcript 3 (DDIT3), DDIT3 (gene 1649); assay: LTEA_HepaRG_DDIT3: Life Technologies and Expression Analysis (LTEA) Assay for DNA damage-inducible transcript 3 (DDIT3) using HepaRG (AID 2283488)
Method in brief: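 HepaRG cells, 48 h after plating, exposed 48 h in serum-free induction medium to 8 half-log concentrations up to 100 uM in 0.5% DMSO, in duplicate. DDIT3 mRNA measured by TaqMan qRT-PCR, normalized to ACTB, GAPDH and POLR2A. Fitted bidirectionally against DMSO.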

[11] = read-out: Pro-epidermal growth factor (Homo sapiens) (UniProt P01133); assay: LTEA_HepaRG_EGF: Life Technologies and Expression Analysis (LTEA) Assay for Epidermal growth factor (EGF) using HepaRG (AID 2283489)
Method in brief: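 qRT-PCR readout of EGF transcript after 48 h chemical exposure of HepaRG cells; eight concentrations from 100 uM down in half-log steps, duplicate wells, 0.5% DMSO vehicle. Bidirectional curve fitting against DMSO baseline.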

[12] = read-out: Early growth response protein 1 (EGR1) transcription factor, EGR1 (gene 1958); assay: LTEA_HepaRG_EGR1: Life Technologies and Expression Analysis (LTEA) Assay for Early growth response protein 1 (EGR1) transcription factor using HepaRG (AID 2283490)
Method in brief: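 Read-out is EGR1 mRNA level by qRT-PCR, normalized to three housekeeping genes and analysed for gain or loss of signal against 0.5% DMSO. Source cells: human HepaRG, treated 48 h at up to 100 uM in half-log dilutions.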

[13] = read-out: Ezrin (EZR), EZR (gene 7430); assay: LTEA_HepaRG_EZR: Life Technologies and Expression Analysis (LTEA) Assay for Ezrin (EZR) using HepaRG (AID 2283491)
Method in brief: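 Read-out is EZR transcript level by qRT-PCR, normalized to three housekeeping genes and fitted bidirectionally against the DMSO control. Human HepaRG cells received test chemicals for 48 h at eight half-log concentrations up to 100 uM in 0.5% DMSO.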

[14] = read-out: Cytochrome P450 3A7 (Homo sapiens) (UniProt P24462); assay: LTEA_HepaRG_CYP3A7: Life Technologies and Expression Analysis (LTEA) Assay for CYP3A7 using HepaRG (AID 2283492)
Method in brief: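 CYP3A7 transcript levels were read by TaqMan qRT-PCR on Fluidigm arrays after 48 h chemical exposure of human HepaRG cells, with housekeeping-gene normalisation. Eight half-log concentrations up to 100 uM in 0.5% DMSO were tested in duplicate.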

Measured: AC50

Sequence of Apoptosis regulator Bcl-2 (Homo sapiens) (P10415 whole entry, looked up): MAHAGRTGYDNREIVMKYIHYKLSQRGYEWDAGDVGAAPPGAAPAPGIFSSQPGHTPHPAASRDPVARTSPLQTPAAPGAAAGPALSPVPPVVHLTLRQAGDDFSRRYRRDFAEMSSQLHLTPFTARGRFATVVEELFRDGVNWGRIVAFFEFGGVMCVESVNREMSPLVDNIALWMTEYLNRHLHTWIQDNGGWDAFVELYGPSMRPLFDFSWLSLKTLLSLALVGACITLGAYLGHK
Sequence of Cytochrome P450 2C19 (Homo sapiens) (P33261 whole entry, looked up): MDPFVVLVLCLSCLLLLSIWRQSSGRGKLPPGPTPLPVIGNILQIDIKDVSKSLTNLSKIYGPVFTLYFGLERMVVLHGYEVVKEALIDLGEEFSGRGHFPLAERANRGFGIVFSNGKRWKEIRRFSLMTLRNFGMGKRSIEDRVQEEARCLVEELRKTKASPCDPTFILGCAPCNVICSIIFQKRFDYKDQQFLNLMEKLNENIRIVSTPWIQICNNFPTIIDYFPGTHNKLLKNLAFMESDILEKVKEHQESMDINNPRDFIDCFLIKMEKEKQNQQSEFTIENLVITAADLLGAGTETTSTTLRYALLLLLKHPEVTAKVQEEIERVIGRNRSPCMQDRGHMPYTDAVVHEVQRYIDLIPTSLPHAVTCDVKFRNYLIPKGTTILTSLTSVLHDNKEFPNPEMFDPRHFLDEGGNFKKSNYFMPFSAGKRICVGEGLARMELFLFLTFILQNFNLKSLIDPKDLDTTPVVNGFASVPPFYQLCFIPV
Sequence of Cytochrome P450 3A4 (Homo sapiens) (P08684 whole entry, looked up): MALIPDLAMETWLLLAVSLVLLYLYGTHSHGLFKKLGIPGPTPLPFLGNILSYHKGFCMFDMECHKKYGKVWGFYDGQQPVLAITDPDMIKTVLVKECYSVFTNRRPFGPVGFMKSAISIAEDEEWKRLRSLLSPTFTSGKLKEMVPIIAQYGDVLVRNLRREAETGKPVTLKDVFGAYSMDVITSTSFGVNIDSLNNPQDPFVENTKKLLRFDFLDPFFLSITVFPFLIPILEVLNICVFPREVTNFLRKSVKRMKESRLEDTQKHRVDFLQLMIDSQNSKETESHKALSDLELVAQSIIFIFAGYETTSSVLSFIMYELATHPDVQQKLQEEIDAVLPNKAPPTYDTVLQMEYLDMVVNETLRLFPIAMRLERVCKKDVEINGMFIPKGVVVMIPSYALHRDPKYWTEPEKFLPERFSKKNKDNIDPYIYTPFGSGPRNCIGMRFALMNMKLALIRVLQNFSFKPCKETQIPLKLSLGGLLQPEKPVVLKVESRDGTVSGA
Sequence of Cytochrome P450 3A7 (Homo sapiens) (P24462 whole entry, looked up): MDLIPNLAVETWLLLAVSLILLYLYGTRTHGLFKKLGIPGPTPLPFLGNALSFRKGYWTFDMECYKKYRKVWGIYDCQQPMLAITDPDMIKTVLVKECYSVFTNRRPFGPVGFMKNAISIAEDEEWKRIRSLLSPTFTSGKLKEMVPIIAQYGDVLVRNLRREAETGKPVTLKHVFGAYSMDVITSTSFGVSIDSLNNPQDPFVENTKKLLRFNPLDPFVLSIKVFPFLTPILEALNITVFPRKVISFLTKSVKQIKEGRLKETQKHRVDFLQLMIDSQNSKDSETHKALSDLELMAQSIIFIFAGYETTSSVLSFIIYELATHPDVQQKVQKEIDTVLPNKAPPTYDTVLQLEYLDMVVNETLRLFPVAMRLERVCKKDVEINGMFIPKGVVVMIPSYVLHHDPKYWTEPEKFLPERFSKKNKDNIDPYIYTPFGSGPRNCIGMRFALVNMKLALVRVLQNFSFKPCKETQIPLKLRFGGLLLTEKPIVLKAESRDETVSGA

Oc1cc(Cl)c(Cl)cc1Cl
inactive: all assays above

Clc1cccc(Cl)c1
inactive: all assays above

CC(C)O.CC(C)O.OCCN(CCO)CCO.OCCN(CCO)CCO.[Ti]
active: CYP2E1 (gene 1571) 50 µM
not listed: [7]
inactive: all other assays above

Clc1cccc(Cl)c1Cl
inactive: all assays above

Oc1c(Cl)cc(Cl)cc1Cl
active: [6] 50 µM
inactive: BCL2L11 (gene 10018) | [1] | [2] | [3] | Caspase-3 (Homo sapiens) | [10] | [11] | [12] | [13]

O=C(O)C1(c2ccc3c(c2)OC[C@H](Cc2ccc(-c4ccccc4)cc2)[C@H]3O)CCCC1
active: Caspase-3 (Homo sapiens) 79 µM | [5] 25 µM | CYP2E1 (gene 1571) 84.5 µM | [9] 4.6 µM | [10] 50 µM | [12] 81.7 µM | [13] 63.1 µM
inactive: all other assays above

COc1ccccc1N
active: [7] 24.3 µM
inactive: all other assays above
